Measured values as given in ChEMBL document CHEMBL3988442, “University of Dundee, Small-Polar-MMV Screening Library” (2021).
For some assays here: Results with a measured potency or affinity are listed apart.

Columns and labels:
Design in all cases: scale not given: direction of the effect not stated beside the values
[1] = target: Protein translocase subunit SecA (Escherichia coli (strain K12)) (UniProt P10408); assay: Assay to Identify E. coli SecA ATPase Inhibitors; type: functional; settings: 30 µM
[2] = target: T1, Ubiquitin-activating enzyme e1, putative (Leishmania donovani (strain BPK282A1)) (UniProt E9BSI1); assay: Leishmania donovani Ubiquitin Activating Enzyme (LdE1); type: functional; settings: 30 µM
T1 sequence (whole entry): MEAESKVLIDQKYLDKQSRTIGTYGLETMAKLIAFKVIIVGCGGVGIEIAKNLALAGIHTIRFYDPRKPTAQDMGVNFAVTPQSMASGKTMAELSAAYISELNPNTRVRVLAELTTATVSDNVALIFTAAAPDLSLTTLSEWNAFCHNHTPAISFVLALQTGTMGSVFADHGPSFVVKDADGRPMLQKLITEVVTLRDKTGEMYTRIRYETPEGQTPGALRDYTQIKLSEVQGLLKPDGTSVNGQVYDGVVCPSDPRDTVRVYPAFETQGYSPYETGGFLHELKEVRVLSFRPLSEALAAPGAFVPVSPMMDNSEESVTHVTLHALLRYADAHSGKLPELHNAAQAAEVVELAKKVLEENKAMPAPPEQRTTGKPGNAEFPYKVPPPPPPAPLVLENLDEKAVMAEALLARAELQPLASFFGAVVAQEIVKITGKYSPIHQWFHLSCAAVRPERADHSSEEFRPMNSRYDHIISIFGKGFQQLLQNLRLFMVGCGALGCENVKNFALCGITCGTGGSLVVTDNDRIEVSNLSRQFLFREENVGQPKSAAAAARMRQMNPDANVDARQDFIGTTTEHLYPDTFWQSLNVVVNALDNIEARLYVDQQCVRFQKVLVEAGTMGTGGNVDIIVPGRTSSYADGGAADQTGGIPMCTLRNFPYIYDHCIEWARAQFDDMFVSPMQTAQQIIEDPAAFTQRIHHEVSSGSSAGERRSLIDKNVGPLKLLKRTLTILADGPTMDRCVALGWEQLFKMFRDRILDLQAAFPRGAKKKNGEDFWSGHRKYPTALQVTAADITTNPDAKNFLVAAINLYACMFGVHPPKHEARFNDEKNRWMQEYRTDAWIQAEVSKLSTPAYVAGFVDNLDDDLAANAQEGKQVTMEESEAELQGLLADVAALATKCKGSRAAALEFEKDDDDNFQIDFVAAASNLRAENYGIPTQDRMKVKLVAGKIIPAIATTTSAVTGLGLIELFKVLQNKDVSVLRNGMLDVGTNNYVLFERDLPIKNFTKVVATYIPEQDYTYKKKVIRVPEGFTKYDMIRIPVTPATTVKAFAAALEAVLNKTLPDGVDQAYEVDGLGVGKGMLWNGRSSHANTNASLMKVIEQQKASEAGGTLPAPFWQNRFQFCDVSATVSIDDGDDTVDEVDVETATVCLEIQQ

[3] = target: Sialic acid-binding Ig-like lectin 9 (Homo sapiens) (UniProt Q9Y336); assay: Hs-Siglec9 ALPHAscreen SOP 20170721; settings: 10 µM
Trypanosoma cruzi = assay: Trypanosoma cruzi phosphomannomutase and mannose-1-phosphate guanylyltransferase assay; type: functional; settings: 10 µM
[4] = target: T2, Arginase-2, mitochondrial (Homo sapiens) (UniProt P78540); assay: in vitro enzyme assay to detect the production of urea directly proportional to the activity of Arginase II; type: functional; settings: 33.3 µM; note: in the data most compounds retested in dose-response had high values
T2 sequence (whole entry): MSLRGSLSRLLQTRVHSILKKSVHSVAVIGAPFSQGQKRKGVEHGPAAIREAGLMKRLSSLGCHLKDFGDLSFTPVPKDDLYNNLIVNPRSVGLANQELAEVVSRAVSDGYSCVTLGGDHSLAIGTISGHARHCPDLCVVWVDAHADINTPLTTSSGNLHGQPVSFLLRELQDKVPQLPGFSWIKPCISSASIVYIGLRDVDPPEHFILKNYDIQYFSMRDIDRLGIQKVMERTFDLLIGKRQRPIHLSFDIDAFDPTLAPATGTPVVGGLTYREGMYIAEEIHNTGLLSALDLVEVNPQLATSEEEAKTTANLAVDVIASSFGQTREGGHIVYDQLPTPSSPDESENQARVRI

[5] = target: T3, Proteasome subunit beta (Trypanosoma cruzi) (UniProt O96673); assay: Trypanosoma cruzi proteasome chymotrypsin-like activity (TcProtChymo) assay.; note: in the data most compounds retested in dose-response had high values; type: functional; settings: 9.37 µM
T3 sequence (whole entry): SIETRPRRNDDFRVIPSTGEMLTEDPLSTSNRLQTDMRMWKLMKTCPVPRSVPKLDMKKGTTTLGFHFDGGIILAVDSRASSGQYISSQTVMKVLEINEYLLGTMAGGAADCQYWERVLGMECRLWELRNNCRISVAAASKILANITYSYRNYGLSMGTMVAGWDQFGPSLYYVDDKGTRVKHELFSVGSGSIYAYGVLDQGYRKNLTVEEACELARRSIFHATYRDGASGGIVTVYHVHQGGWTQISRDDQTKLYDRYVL

Homo sapiens = species: Homo sapiens; assay: To identify inhibition of the IFN signalling (Jak-Stat) pathway via expression of an eGFP reporter gene under the control of an IFN-stimulated response element (ISRE) containing MxA promoter.; type: functional; settings: 30 µM
[6] = target: T4, Tyrosyl-tRNA synthetase, putative (Trypanosoma cruzi (strain CL Brener)) (UniProt Q4DSP6); assay: Trypanosoma cruzi tyrosyl tRNA synthetase (TcYRS) _High Tyrosine SOP; type: functional; settings: 30 µM; note: in the data most compounds retested in dose-response had high values
T4 sequence (whole entry): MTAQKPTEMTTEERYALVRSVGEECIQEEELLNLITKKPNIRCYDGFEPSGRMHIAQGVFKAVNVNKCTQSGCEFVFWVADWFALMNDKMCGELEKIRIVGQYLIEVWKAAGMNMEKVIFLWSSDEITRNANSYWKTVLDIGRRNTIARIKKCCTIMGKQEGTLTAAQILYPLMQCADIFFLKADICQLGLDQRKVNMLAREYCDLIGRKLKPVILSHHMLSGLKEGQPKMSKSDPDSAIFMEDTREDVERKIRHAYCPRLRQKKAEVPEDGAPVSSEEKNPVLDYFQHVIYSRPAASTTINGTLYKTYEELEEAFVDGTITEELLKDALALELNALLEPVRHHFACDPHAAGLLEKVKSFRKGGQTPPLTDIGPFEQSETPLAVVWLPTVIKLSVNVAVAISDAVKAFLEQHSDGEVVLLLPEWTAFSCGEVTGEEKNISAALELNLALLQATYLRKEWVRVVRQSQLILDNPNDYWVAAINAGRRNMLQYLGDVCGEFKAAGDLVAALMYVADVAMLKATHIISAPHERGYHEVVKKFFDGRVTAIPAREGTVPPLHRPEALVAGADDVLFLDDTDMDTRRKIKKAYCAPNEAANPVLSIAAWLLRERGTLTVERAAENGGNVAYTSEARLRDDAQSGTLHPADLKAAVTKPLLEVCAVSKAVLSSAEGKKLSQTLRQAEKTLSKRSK

[7] = target: T4, Tyrosyl-tRNA synthetase, putative (Trypanosoma cruzi (strain CL Brener)); assay: Trypanosoma cruzi tyrosyl tRNA synthetase (TcYRS) SOP; type: functional; settings: 30 µM
[8] = target: Chromo domain-containing protein 1 (Saccharomyces cerevisiae (strain ATCC 204508 / S288c) (Baker's yeast)) (UniProt P32657); assay: ScCHD-1 Enzyme Inhibition Assay; type: functional; settings: 30 µM; note: in the data most compounds retested in dose-response had high values
Chromo domain-containing protein 1 (Saccharomyces cerevisiae (strain ATCC 204508 / S288c) (Baker's yeast)), sequence (P32657 whole entry, the tested form may be a part): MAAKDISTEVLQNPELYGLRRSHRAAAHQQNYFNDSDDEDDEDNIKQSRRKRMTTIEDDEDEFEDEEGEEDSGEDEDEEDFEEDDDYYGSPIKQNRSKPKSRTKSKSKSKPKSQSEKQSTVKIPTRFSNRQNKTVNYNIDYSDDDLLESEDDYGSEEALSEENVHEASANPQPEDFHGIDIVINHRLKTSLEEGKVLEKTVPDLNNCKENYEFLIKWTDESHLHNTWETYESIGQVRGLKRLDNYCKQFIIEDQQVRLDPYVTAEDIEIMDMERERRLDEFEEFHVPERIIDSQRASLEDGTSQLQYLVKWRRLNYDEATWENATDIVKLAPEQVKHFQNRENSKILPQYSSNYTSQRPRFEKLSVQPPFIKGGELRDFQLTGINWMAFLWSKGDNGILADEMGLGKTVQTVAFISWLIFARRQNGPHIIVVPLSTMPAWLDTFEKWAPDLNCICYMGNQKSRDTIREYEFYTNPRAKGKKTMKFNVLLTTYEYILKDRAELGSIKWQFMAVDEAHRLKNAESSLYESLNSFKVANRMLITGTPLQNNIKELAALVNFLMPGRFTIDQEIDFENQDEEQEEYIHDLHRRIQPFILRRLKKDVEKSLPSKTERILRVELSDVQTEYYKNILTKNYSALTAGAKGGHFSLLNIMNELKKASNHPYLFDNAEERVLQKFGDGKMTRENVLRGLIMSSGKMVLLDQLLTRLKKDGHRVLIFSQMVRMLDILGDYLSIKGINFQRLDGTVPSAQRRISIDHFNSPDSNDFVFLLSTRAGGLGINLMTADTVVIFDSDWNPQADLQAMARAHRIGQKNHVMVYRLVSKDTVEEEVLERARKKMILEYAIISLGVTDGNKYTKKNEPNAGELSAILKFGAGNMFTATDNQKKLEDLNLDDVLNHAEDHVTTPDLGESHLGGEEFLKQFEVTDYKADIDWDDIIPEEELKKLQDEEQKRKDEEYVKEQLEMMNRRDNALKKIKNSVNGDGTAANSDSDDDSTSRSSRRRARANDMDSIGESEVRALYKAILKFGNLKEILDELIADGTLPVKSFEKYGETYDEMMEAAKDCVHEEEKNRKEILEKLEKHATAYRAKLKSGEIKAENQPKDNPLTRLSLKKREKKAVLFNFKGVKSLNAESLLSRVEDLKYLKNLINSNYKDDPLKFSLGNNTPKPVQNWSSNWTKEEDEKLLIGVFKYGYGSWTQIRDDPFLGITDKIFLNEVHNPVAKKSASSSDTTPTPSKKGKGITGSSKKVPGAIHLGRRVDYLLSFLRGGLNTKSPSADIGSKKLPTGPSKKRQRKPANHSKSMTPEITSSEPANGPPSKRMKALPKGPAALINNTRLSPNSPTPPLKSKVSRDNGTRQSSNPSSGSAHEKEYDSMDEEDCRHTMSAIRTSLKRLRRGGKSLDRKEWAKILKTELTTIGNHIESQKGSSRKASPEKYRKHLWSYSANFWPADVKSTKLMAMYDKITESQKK

Sialic acid-binding Ig-like lectin 9 (Homo sapiens), sequence (Q9Y336 whole entry): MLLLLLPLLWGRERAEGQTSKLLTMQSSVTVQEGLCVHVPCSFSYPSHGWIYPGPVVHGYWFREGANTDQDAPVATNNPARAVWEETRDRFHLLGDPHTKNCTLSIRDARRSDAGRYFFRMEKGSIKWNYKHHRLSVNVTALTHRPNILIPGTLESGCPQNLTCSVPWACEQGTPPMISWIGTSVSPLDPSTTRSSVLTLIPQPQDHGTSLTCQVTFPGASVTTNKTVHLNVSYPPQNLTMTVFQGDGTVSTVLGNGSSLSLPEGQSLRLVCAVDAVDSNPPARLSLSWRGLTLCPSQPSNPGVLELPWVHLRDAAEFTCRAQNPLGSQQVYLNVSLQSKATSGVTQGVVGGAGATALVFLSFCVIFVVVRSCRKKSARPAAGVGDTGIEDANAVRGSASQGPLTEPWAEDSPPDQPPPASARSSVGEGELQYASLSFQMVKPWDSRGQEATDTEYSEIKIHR
Protein translocase subunit SecA (Escherichia coli (strain K12)), sequence (P10408 whole entry): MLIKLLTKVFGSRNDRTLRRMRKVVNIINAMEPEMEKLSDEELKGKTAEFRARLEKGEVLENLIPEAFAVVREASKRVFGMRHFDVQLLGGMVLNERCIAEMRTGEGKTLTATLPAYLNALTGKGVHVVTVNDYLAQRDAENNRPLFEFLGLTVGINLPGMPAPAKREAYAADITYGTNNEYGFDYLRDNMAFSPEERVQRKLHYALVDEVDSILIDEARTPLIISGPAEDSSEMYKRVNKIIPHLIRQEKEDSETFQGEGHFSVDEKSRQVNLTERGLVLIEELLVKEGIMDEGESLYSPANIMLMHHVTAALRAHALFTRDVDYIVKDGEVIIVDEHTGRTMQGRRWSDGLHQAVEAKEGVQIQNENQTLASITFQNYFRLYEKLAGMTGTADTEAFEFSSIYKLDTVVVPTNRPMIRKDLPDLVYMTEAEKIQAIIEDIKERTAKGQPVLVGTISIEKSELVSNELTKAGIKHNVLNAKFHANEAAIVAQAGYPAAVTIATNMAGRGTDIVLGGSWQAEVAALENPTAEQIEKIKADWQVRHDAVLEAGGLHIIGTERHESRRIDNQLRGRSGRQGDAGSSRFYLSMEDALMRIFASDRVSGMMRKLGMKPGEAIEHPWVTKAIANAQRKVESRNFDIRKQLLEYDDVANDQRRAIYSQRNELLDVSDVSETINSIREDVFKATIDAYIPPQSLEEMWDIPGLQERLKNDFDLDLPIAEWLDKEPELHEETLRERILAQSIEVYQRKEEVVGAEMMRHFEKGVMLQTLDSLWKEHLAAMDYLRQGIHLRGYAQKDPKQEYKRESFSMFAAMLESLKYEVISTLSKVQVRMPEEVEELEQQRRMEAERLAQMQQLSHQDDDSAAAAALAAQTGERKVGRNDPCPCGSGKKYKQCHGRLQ

Structure (SMILES) | Percent Effect [1] | Percent Effect [2] | Percent Effect [3] | Percent Effect (Trypanosoma cruzi) | Percent Effect [4] | Percent Effect [5] | Percent Effect (Homo sapiens) | Percent Effect [6] | Percent Effect [7] | Percent Effect [8]
Cc1nn(-c2ccccc2)cc1C(=O)N1CCCN2CCCC2C1 (stereo not given) | -4.61% | 10.7% | 5.72% | -0.201% | 0.887% | 7.21% | 3.25% | 7.89% | 12.8% | -14.7%
Cc1ccc(OC2(C(=O)O)CCN(C(=O)c3ccc(F)cc3)CC2)cn1 | -6.12% | -2.7% | 27.8% | 9.41% | -1.05% | 1.88% | -18.1% | 2.66% | 7.32% | -1.29%
Cc1ccc2c(n1)N(Cc1cccnc1)CCN(C(=O)C1CCC1)C2 | -1.28% | 6.49% | -4.98% | -4.77% | 7.29% | 11.4% | 16.9% | 4.74% | 7.69% | -6.47%
C[C@]1(O)CCN(Cc2cncs2)C[C@@H]1Oc1cccc(F)c1 | 0.894% | 4% | 6.06% | -4.93% | 3.1% | -1.64% | 14.1% | 1.06% | 2.5% | -19.6%
Cc1cccc(C(=O)N2CCCCC2c2ccc(CN(C)C)cc2)n1 (stereo not given) | -1.58% | 18.9% | 3.59% | 5.92% | 27.6% | 21.2% | 5.13% | 9.04% | 14.6% | -6.07%
O=C(C1CC=CC1)N1CCC2(CC1)CN(Cc1ccccn1)CCO2 | -2.34% | 1.3% | -0.373% | 2.63% | -4.86% | 5.74% | -19% | 1.58% | 5.13% | 3.73%
COc1ccc(CNCc2ccnc(N3CCOCC3)c2)cc1OC | -2.27% | 33.3% | -6.8% | 5.16% | -8.61% | 10.7% | 11.3% | 6.22% | 20.5% | -7.91%
O=C(Cc1cccnc1)N1CCC(OCc2ccccc2)CC1 | -7.08% | -8.11% | 3% | -2.42% | -0.35% | 13.2% | 24.2% | 6.92% | 19.5% | 101%
O=C1CCCc2nccc(-c3ccccc3)c21 | 3.95% | 22.7% | -10% | 2.56% | 0.443% | 27.1% | 9.37% | 3.17% | -45% | -16.7%
CC(C)CNC(=O)c1ccc2nnc(C3CCN(S(C)(=O)=O)C3)n2c1 (stereo not given) | -3.3% | -3.9% | 1.06% | -1.27% | 0% | 3.44% | -2.55% | -0.526% | 2.56% | -1.85%
CC(C)N1CCO[C@H]2CN(C(=O)c3ccc(N(C)C)cc3)C[C@H]21 | -3.12% | 1.3% | -9.38% | -6.13% | 3.64% | 15.6% | 4.68% | 8.95% | 12.8% | -3.55%
